A selection: hits, their analogues and other compounds. The true share with any hit is near 21%.
Sm TGR inh – S. mansoni TGR enzyme inhibition. Q962Y6. purified TGR, DTNB reduction, TNB absorbance 405 nm. Potency, µM (top dose mostly 114 µM), for the others: top-dose activity change, negative = inhibition, usual class: inhibitors. hit rate 3% among 360,000; note: potency is the fitted concentration of half-maximal effect; % is set by controls: 0 for no effect and ±100 for the full control effect; nearly all actives have a fitted effect of over 60% in size
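Kinetic colorimetric format: TGR-catalysed, NADPH-driven DTNB reduction monitored via TNB absorbance. Enzyme dispensed at 20 nM; compound exposure 15 min at room temperature before reaction start.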
Shiga inhibitor – Shiga toxin inhibition. inhibition, % at 38.7 µM. Vero cells, Shiga toxin protein synthesis inhibition reporter. hit rate 9.2% among 290,000; in the data active = inhibition mostly above about 28%, no sharp cut-off; inactive = mostly below about 43%; note: 0% is about no effect
Cycloheximide cs – affects cycloheximide protein synthesis inhibition readout, counter-screen. cell reporter, cycloheximide protein synthesis inhibition counterscreen. AID 2314. max response, %. hit rate 12% among 300,000; in the data active = max response mostly above about 13%, no sharp cut-off; inactive = mostly below about 14%; note: read at 38.3 µM for the half of the compounds with a filed dose; 0% is about no effect
NS1 function inh – blocks influenza NS1 protein function | Potency, µM (series often up to 46.1 µM), for inactives: top-dose activity, positive = more growth | hit rate 0.4% among 270,000 | AID 2326; calls by dose curve; note: potency is the fitted concentration of half-maximal effect; actives are rising curves; nearly all actives have a fitted effect of over 50% in size
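A cell-based growth assay was used: compounds that relieve NS1-induced slow growth of budding yeast raise OD600. Assay medium was yeast nitrogen base with ammonium sulphate and -URA supplement, pH 6.0, with 2% galactose.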
Pf growth 48h – inhibits P. falciparum growth in the first generation, 48 h | Potency, µM (top dose mostly 28.7 µM), for inactives: top-dose activity change, negative = inhibition, usual class: inhibitors | AID 504832 | P. falciparum luciferase growth in erythrocytes, 48 h | hit rate 5.9% among 310,000; note: potency is the fitted concentration of half-maximal effect; % is set by controls: 0 for no effect and ±100 for the full control effect
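In quantitative HTS format, infected erythrocytes bearing luciferase-reporter parasites were treated for a single generation at 37 C. Luminescence after adding detection reagent served as the growth measure.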
Pf growth 96h – inhibits malaria parasite growth, 96 h; P. falciparum luciferase reporter growth, 96 h; Potency, µM (doses to about 28.7 µM), for inactives: at the highest dose activity change, negative = inhibition, actives largely listed as inhibitors; hit rate 6.9% among 320,000; note: potency is the fitted concentration of half-maximal effect; % is set by controls: 0 for no effect and ±100 for the full control effect
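Parasite growth measured via integrated firefly luciferase reporter in P. falciparum. Infected erythrocytes at 2% hematocrit, 0.05% parasitemia final were treated 96 hours at 37 C under 5% CO2, and luminescence was read.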
Starred values were filed as active, the others as inactive; [ ] = dose if it differs, or a comment. Unless noted, calls come from the whole dose curve; as a rule, active = well fitted curve in the direction sought with a large enough effect; inconclusive = small, poorly fitted or top-dose-only effect, or another doubt; inactive = no such curve, though single readings can be large; an effect the other way counts as inactive or inconclusive.

`O=C(O)/C=C\c1c2ccc(=O)c(O)c-2oc2c(O)c(O)ccc12` gave NS1 function inh 10%.
CCOC(=O)c1sc(NC(=O)C2CCC2)cc1C was read as Sm TGR inh -1%, Shiga inhibitor 116*, Cycloheximide cs 28*, Pf growth 48h 37% and Pf growth 96h inconclusive.
COc1ccccc1CC(=O)Nc1cccc(C(=O)NN2C(=O)c3ccccc3C2=O)c1 was read as Sm TGR inh 2%, Shiga inhibitor -2, Cycloheximide cs 5, NS1 function inh -1%, Pf growth 48h -2% and Pf growth 96h 9.3µM*.
`COc1ccc(N(CC(C)C)S(=O)(=O)c2nnc(NC(=O)CC(C)C)s2)cc1` gave Sm TGR inh -17%, Shiga inhibitor 6, Cycloheximide cs -1, NS1 function inh 5%, Pf growth 48h -9% and Pf growth 96h inconclusive.
`O=C(Nc1ccc2ccccc2c1)NC1CCS(=O)(=O)C1` (centres undefined) gave Sm TGR inh 47%, Shiga inhibitor 88, Cycloheximide cs 14*, NS1 function inh 2%, Pf growth 48h 50% and Pf growth 96h 5%.
CC1Cc2nc(SCC(=O)NCc3ccco3)n(Cc3ccccc3)c(=O)c2S1 (centres undefined) was read as Sm TGR inh -20%, Shiga inhibitor 36*, Cycloheximide cs 17, NS1 function inh -86%, Pf growth 48h inconclusive and Pf growth 96h inconclusive.
CCn1c(C(=O)N2CCc3ccccc3C2)cc2oc3ccccc3c21 was read as Sm TGR inh -14%, Shiga inhibitor 7, Cycloheximide cs 6, NS1 function inh 9%, Pf growth 48h 6% and Pf growth 96h 211%.
`Cc1ccc(S(=O)(=O)Nc2ccccc2N(C)S(=O)(=O)c2ccc(C)cc2)cc1` gave Sm TGR inh -2%, Pf growth 48h inconclusive and Pf growth 96h inconclusive.
Screening Cc1ccc(NC(=O)C(=O)NCC(c2cccnc2)N2CCc3ccccc3C2)cc1 (centres undefined) returned Sm TGR inh 3%.
Cc1ccc(Cn2c(CN3CCC(C(=O)NCc4ccccc4C)CC3)cc3ccccc32)cc1 was read as Sm TGR inh 0%.
`Cc1ccc(C(=O)COC(=O)C(C)N2C(=O)C3C4CCC(C4)C3C2=O)cc1` (centres undefined) gave Sm TGR inh 2%, Shiga inhibitor 4, Cycloheximide cs 11, NS1 function inh -21%, Pf growth 48h 10% and Pf growth 96h 8.3µM*.
CN1C[C@@H](CO)C=C2c3cccc4[nH]cc(c34)CC21 (some centres undefined) was read as Shiga inhibitor -4 and Cycloheximide cs -8.
For COc1ccc(C2C3C=CCC(c4cccc(-c5ccc(N(C)C)cc5)c4)C3C(=O)N2Cc2ccccc2)cc1Cl (centres undefined) the results were Shiga inhibitor 22 and Cycloheximide cs 22.
Screening CCOC(=O)CNC=C(C(=O)OCC)C(=O)OCC returned Sm TGR inh -8%, Shiga inhibitor 23, Cycloheximide cs -2, NS1 function inh -1%, Pf growth 48h -19% and Pf growth 96h 34%.
COC(=O)c1cccc(C23CC4(C2)[C@H](CN(Cc2cccnc2)[C@@H]4c2ccccc2)C3c2ccc(Cl)nc2)c1 (some centres undefined) was read as Sm TGR inh 0%, Shiga inhibitor 23, Cycloheximide cs 2, NS1 function inh 7%, Pf growth 48h 13µM* and Pf growth 96h 12µM*.
For Cc1c(NC(=S)NC(=O)C2CCCCC2)c(=O)n(-c2ccccc2)n1C the results were Sm TGR inh -15%, Shiga inhibitor -9, Cycloheximide cs -1, NS1 function inh -6%, Pf growth 48h -3% and Pf growth 96h inconclusive.
CCOC(=O)C1(Cc2ccc(OC)cc2)CCN(C(=O)c2cncs2)CC1 was read as Sm TGR inh 5%, Shiga inhibitor 31, Cycloheximide cs 16*, NS1 function inh -5%, Pf growth 48h -7% and Pf growth 96h inconclusive.
Screening NC1=NC(=Nc2ccc(Cl)cc2)c2ccccc21 returned Sm TGR inh -7%, Shiga inhibitor 27, Cycloheximide cs 47*, NS1 function inh -16%, Pf growth 48h -4% and Pf growth 96h -1%.
Screening CC(C)c1ccc(S(=O)(=O)N2CCN(C(=O)n3ccnc3)CC2)cc1 returned Sm TGR inh -1%, Pf growth 48h inconclusive and Pf growth 96h 5.2µM*.
Cn1c(SCC(=O)N2CCCC2=O)nnc1-c1ccccc1F was read as Sm TGR inh -4%, Shiga inhibitor 13, Cycloheximide cs 6, Pf growth 48h 9% and Pf growth 96h 9%.
Screening COc1cccc(NC(=O)C2CC(=O)n3cnnc3S2)c1 (centres undefined) returned Sm TGR inh 0.63µM*, Shiga inhibitor 7, Cycloheximide cs 4, NS1 function inh -55%, Pf growth 48h inconclusive and Pf growth 96h 4%[5.75 µM].
Screening c1ccc(Oc2ccc3ccccc3n2)cc1 returned Sm TGR inh 11%, Shiga inhibitor 130*, Cycloheximide cs 39*, Pf growth 48h 5% and Pf growth 96h 8%.
For Cn1c(N2CCN(c3ccccn3)CC2)nc2c1c(=O)n(Cc1ccc(Cl)cc1)c(=O)n2C the results were Sm TGR inh -10%, Shiga inhibitor -6, Cycloheximide cs -1, NS1 function inh 13% and Pf growth 48h 12µM*.
For Cc1ccc(-c2nnc(SCC(=O)N3CCc4ccccc43)o2)cc1 the results were Sm TGR inh -10%.
`O=S(=O)(c1ccccc1)N1CCN=C1SCc1ccc(Cl)c(Cl)c1` gave Sm TGR inh -2%, Shiga inhibitor -11, Cycloheximide cs 6, NS1 function inh -6%, Pf growth 48h inconclusive and Pf growth 96h inconclusive.
For CC/C(=N/Nc1cccc(Cl)c1)c1cnnc(SC)n1 the results were Sm TGR inh -11%, Shiga inhibitor -2, Cycloheximide cs -2, NS1 function inh 9%, Pf growth 48h inconclusive and Pf growth 96h inconclusive.
For CCOC(=O)C1=C(c2ccccc2)O/C(=C(\C(=O)OC)C(F)(F)F)S1 the results were Sm TGR inh -2%, Shiga inhibitor -4, Cycloheximide cs 0, NS1 function inh 4% and Pf growth 96h 9.3µM*.
For COc1cccc(NC(=O)CN(C)C(C)C(=O)Nc2ccc(S(=O)(=O)N3CCOCC3)cc2)c1 (centres undefined) the results were Sm TGR inh 8%, Shiga inhibitor -16, Cycloheximide cs 5, NS1 function inh -45%, Pf growth 48h 5.2µM* and Pf growth 96h 4.7µM*.
`CN1C(C(=O)NCc2cccc(C(F)(F)F)c2)CC2Cn3c(nc4cc5ccccc5cc43)C21` (centres undefined) gave Sm TGR inh -5%, Shiga inhibitor -4, Cycloheximide cs 1, NS1 function inh 5%, Pf growth 48h 13% and Pf growth 96h 23%.

High-throughput results as filed in PubChem.
